Inconclusive results are not listed. A number with no mark means an inactive call. The call rests on the fitted dose curve; in most records, active means well fitted cell-killing curve with a large enough effect; inconclusive means small, poorly fitted or top-dose-only effect, or effect the other way; inactive means flat fitted curve, though single readings scatter.
Tested on: Es-2
Assay: Primary qHTS to identify gynecologic anti-cancer compounds using libraries of approved drugs and bioactive compounds (AID 1345084); further: nearly all actives have a fitted effect of over 55% in size
Conditions: Gynecologic cancer cell panel viability, ATPlite luminescence, 48 h; series mostly up to 57.5 µM; activity change, negative = cytotoxicity: at the top concentration
In short: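 In this quantitative HTS, cell killing is estimated from loss of ATP-dependent luciferase light. Cells see five compound concentrations over a 48 h exposure.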
On the % scale 0 is the no-effect control and ±100 the full control effect.

| SMILES | activity change, negative = cytotoxicity |
| --- | --- |
| C/C=C(\C)C(=O)O[C@H]1[C@@H](O[C@]2(COC(=O)CC(C)C)O[C@H](COC(=O)C(C)CC)[C@@H](OC(C)=O)[C@@H]2O)O[C@H](COC(C)=O)[C@@H](O)[C@@H]1O (some centres undefined) | 3.51% [at 25.3 µM] |
| C=C(C(=O)O)C1CC2=C(C)CCCC2(C)C[C@@H]1O (some centres undefined) | 2.9% |
| O=C(NCc1ccc(F)cc1)C(=O)c1c[nH]c2ccccc12 | -2% |
| C/C(=C\C=C\C(C)C1CCC2(C)C3CCC4C(C)(C)C(=O)CCC45CC35CCC12C)C(=O)O (centres undefined) | 4.43% [at 25.3 µM] |
| C/C(=C\CCC(C)CCO)C(=O)OC1(C)CCC2C(C(=O)O)=COC(OC3OC(CO)C(O)C(O)C3O)C21 (centres undefined) | -2.32% [at 25.3 µM] |
| CC(=O)O[C@@H]1[C@@H](OC(=O)/C=C/c2ccccc2)[C@@H](OC(C)=O)[C@H](O[C@H]2[C@@H]3C=CO[C@@H](O[C@@H]4O[C@H](CO)[C@@H](O)[C@H](O)[C@H]4O)[C@@H]3[C@@]3(CO)O[C@@H]23)O[C@H]1C | 7.42% [at 25.3 µM] |
| CCN(CC)Cc1ccc(C(=O)N(CCc2ccccc2OC)[C@@H]2CCNC2)cc1 | -23% [at 25.3 µM] |
| O=C1OCc2cc3cccc(O[C@@H]4O[C@H](CO)[C@@H](O)[C@H](O)[C@H]4O)c3c(O)c21 | -3.73% [at 38.5 µM] |
| N#Cc1ccc(C(=O)N2CCC3(CC2)N=C(N)c2c(F)ccc(F)c2N3)cn1 | 6.78% |
| CCCCc1ccc(C(=O)Nc2cc(-c3ccc(Cl)cc3)nn2-c2ccc(Cl)cc2)cc1 | 12.9% |
| O=C(C(c1ccccc1)c1ccccc1)N1CCN(CC(O)COc2cccc3ncccc23)CC1 (centres undefined) | 6.43% |
| CC(C)c1cc2c(c(O)c1O)[C@@]13CCCC(C)(C)[C@@H]1[C@H](OC3=O)C2=O | 3.22% [at 38.5 µM] |
| CC(C)CNCc1ccc(-c2ccccc2S(=O)(=O)N2CCCC2)cc1 | 0.131% |
| Nc1nc2c(c(N3CCNCC3)n1)CCC1=C2[C@@H]2CCCC[C@@H]2O1 | -9.01% |
| CC1(C)CC[C@]2(C(=O)O)CC[C@]3(C)C(=CCC4[C@@]5(C)CC[C@H](O[C@@H]6O[C@H](C(=O)O)[C@@H](O[C@@H]7OC[C@@H](O)[C@H](O)[C@H]7O)[C@H](O)[C@H]6O)C(C)(C)C5CC[C@]43C)C2C1O (some centres undefined) | 2.73% [at 25.3 µM] |
| N[C@H]1Cc2ccccc2N(O)C1=O | 2.29% |
| C=C1CCC2C(C)(C)C(O)CCC2(C)C1CCC(C)CCOC(C)=O (centres undefined) | -0.332% [at 38.5 µM] |
| CC(C)(C)NS(=O)(=O)c1cncc(-c2cc(F)c3nc(N)nn3c2)c1 | -2.58% |
| C/C=C/C=C/C(O)=C1\C(O)=C(C)C(=O)[C@@]2(C)OC(=O)[C@@](C)(NC(=O)/C=C/C(=O)O)[C@@H]12 | -6.35% [at 25.3 µM] |
| C[C@@H]1CCC2C(C)(C)[C@H](O)CC[C@]2(C)[C@@]12Cc1c(O)cc3c(c1O2)CN([C@@H](CCC(=O)O)C(=O)O)C3=O (some centres undefined) | -4.42% [at 25.3 µM] |

| SMILES | activity change, negative = cytotoxicity |
| --- | --- |
| C/C=C/C=C/C(O)=C1\C(=O)[C@]2(C)C3C(C(=O)CC/C=C/C)=C(O)C4(C)C1[C@]1(C)O[C@@]4(O)[C@@]3(C)O[C@@]12O | -1.21% [at 25.3 µM] |
| C[C@@H]1O[C@@H](O[C@H]2[C@H](OC(=O)[C@]34CCC(C)(C)C[C@H]3C3=CCC5[C@@]6(C)C[C@H](O)[C@H](O[C@@H]7O[C@H](CO)[C@@H](O)[C@H](O)[C@H]7O)[C@@](C)(CO)C6[C@H](O)C[C@@]5(C)[C@]3(C)CC4)OC[C@H](O)[C@@H]2O)[C@H](O)[C@H](O)[C@H]1O[C@@H]1OC[C@@H](O)[C@H](O[C@@H]2OC[C@](O)(CO)[C@H]2O)[C@H]1O (some centres undefined) | 6.38% [at 6.55 µM] |
| C1CCC[C@H]2CCCN3CC[C@@H](CCCCCC[C@@H]4CCCN5CC[C@@H](CC1)O[C@@H]45)O[C@@H]23 | 2.67% [at 0.155 µM] |
| Cc1[nH]c2ccccc2c1C1=C(NCCc2ccc(F)cc2)C(=O)N(C)C1=O | 24.2% |
| OC[C@H]1O[C@@H](O[C@H]2[C@H](OCCc3ccccc3)O[C@H](CO)[C@@H](O)[C@@H]2O)[C@H](O)[C@@H](O)[C@@H]1O | -4.24% [at 25.3 µM] |
| C=C1[C@@H]2CC[C@@H]3[C@@](CCC4C(C(=O)O)(C(=O)O)C[C@@H](O[C@@H]5O[C@H](CO)[C@@H](O)[C@H](O)[C@H]5OC(=O)CC(C)C)C[C@]43C)(C2)[C@H]1O (some centres undefined) | -1.21% [at 25.3 µM] |
| CC(=O)C1=C(C)N(c2cccc(C(F)(F)F)c2)C(=O)N[C@H]1c1ccc(C#N)nc1 | 6.68% [at 11.6 µM] |
| CC(CCC1(O)OC2CC3C4CCC5CC(O[C@@H]6O[C@H](CO)[C@@H](O)[C@H](O)[C@H]6O[C@@H]6O[C@@H](C)[C@H](O)[C@@H](O)[C@H]6O)C(O)CC5(C)C4CCC3(C)C2C1C)CO[C@@H]1O[C@H](CO)[C@@H](O)[C@H](O)[C@H]1O (some centres undefined) | -3.1% [at 11.6 µM] |
| OCC1OC(Oc2cc(O)cc(/C=C/c3ccc(O)cc3)c2)C(O)C(O)C1O (centres undefined) | -8.48% [at 38.5 µM] |
| CCC(C)/C=C(C)/C=C/c1cc2c(cn1)C(=O)C(C)(OC(C)=O)C(O)=C2Cl (centres undefined) | -8.68% [at 38.5 µM] |
| CC1=CC(=O)CC(C)(C)[C@@]1(O)CC[C@@H](C)O[C@@H]1O[C@H](CO)[C@@H](O)[C@H](O)[C@H]1O | -1.06% [at 38.5 µM] |
| CC1(C)CCC[C@@]2(C)C1[C@H](OC(=O)/C=C/C=C/C(=O)O)C=C1COC(=O)[C@@]12O (some centres undefined) | 5.17% [at 38.5 µM] |
| O=C1NC2CCc3nc4ccccc4c(=O)n3C2=Nc2ccccc21 (centres undefined) | 0.509% [at 38.5 µM] |
| CC(C)[N+]1(C)C2CCC1CC(OC(=O)C(CO)c1ccccc1)C2 (centres undefined) | 6.7% |
| COc1cc2oc(-c3ccc(O)cc3O)cc2c(OC)c1CC=C(C)C | 5.76% [at 38.5 µM] |
| CC(=O)OC1C(O)CC2(C)C(CCC(C)C23Cc2c(O)cc(CO)c(C=O)c2O3)C1(C)C (centres undefined) | 3.06% [at 25.3 µM] |
| Cc1[nH]nc(C(F)(F)F)c1Cc1sc2c(c1C(=O)N1C[C@](C)(O)CO1)c(=O)n(C)c(=O)n2C(C)C | 0.145% |
| O=C(CC1C(=O)Nc2ccccc21)OC[C@H]1O[C@@H](OCCc2ccc(O)cc2)[C@H](O)[C@@H](O)[C@@H]1O (some centres undefined) | -1.84% [at 25.3 µM] |
| CC1CCC23COC(=O)C2=CC(O)CC3C1(C)CCC1=CC(O)OC1=O (centres undefined) | -1.48% [at 38.5 µM] |

— PubChem BioAssay (NCATS)
